Compounds without any hit were thinned out: in the full panel of roughly 83,000, 20% have a hit.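 A percent growth of 40 corresponds to 60% growth inhibition; 0 means no net growth; -100 means all cells died. Active threshold: below 10.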 A number with no mark means an inactive call. Active and inactive are the calls of the source.
Assays:
Test in all cases: NCI-60 one-dose screen, 48 h (100 = growth as untreated, 0 = no growth, -100 = all killed)
Settings in all cases: 10 µM unless noted
HCT-15 colon = tested on: HCT-15 colon
HT29 colon = tested on: HT29 colon
SNB-75 CNS = tested on: SNB-75 CNS
SNB-19 CNS = tested on: SNB-19 CNS
U251 CNS = tested on: U251 CNS
PC-3 prostate = tested on: PC-3 prostate
SK-MEL-5 melanoma = tested on: SK-MEL-5 melanoma
UACC-62 melanoma = tested on: UACC-62 melanoma
SK-MEL-28 melanoma = tested on: SK-MEL-28 melanoma
SK-MEL-2 melanoma = tested on: SK-MEL-2 melanoma
EKVX NSCLC = tested on: EKVX NSCLC
SN12C renal = tested on: SN12C renal
UO-31 renal = tested on: UO-31 renal
TK-10 renal = tested on: TK-10 renal
ACHN renal = tested on: ACHN renal
CAKI-1 renal = tested on: CAKI-1 renal
A498 renal = tested on: A498 renal
CCRF-CEM leukemia = tested on: CCRF-CEM leukemia
MOLT-4 leukemia = tested on: MOLT-4 leukemia

SMILES	growth (HCT-15 colon)	growth (HT29 colon)	growth (SNB-75 CNS)	growth (SNB-19 CNS)	growth (U251 CNS)	growth (PC-3 prostate)	growth (SK-MEL-5 melanoma)	growth (UACC-62 melanoma)	growth (SK-MEL-28 melanoma)	growth (SK-MEL-2 melanoma)	growth (EKVX NSCLC)	growth (SN12C renal)	growth (UO-31 renal)	growth (TK-10 renal)	growth (ACHN renal)	growth (CAKI-1 renal)	growth (A498 renal)	growth (CCRF-CEM leukemia)	growth (MOLT-4 leukemia)
Cn1cc(-c2csc(-c3c[nH]c4ccc(F)cc34)n2)c2cccnc21	19.2%	11.3%	36.4%	54.4%	37.5%	48%	25.9%	39.6%	57.4%	41.2%	60.4%	64.5%	77.1%	69.7%	48.8%	36.9%	27%	39.7%	46.7%
CN1CCN(c2ccc3nc(-c4[nH]ncc4Nc4ncnc5[nH]ccc45)[nH]c3c2)CC1	4.21% (active)	7.01% (active)	-52.7% (active)	2.27% (active)	7.05% (active)	11.7%	-13% (active)	1.28% (active)	-11.3% (active)	-27.8% (active)	2.05% (active)	2.59% (active)	-9.13% (active)	-9.08% (active)	0.294% (active)	1.7% (active)	-45.7% (active)	4.45% (active)	-13.6% (active)
O=C1CN(c2ccccc2)C(=O)C1C(=O)Nc1ccc(Cl)c(Cl)c1 (configuration not stated)	27.9% [100 µM]	3.98% [100 µM] (active)	6.38% [100 µM] (active)	3.37% [100 µM] (active)	-7.08% [100 µM] (active)	27.1% [100 µM]	-6.23% [100 µM] (active)	-3.41% [100 µM] (active)	33.4% [100 µM]	18.1% [100 µM]	47.4% [100 µM]	17.6% [100 µM]	5.84% [100 µM] (active)	26.4% [100 µM]	2.16% [100 µM] (active)	-2.42% [100 µM] (active)	11.3% [100 µM]	35.9% [100 µM]	6.47% [100 µM] (active)
CCN1CCN(C(=O)[C@]23CCC(C)(C)C[C@@H]2C2=CC[C@@H]4[C@@]5(C)C/C(=C/c6cccnc6)C(=O)C(C)(C)[C@@H]5CC[C@@]4(C)[C@]2(C)CC3)CC1	13.7%	10.6%	45.3%	48.3%	-88.1% (active)	17.2%	-91% (active)	26.6%	41.7%	41.9%	25.4%	29.5%	33.3%	52.4%	33.4%	31.5%	45.1%	33.4%	4.16% (active)
O=C(O)c1cccc2c1C(=O)N(c1ccc3c(c1)Cc1ccccc1-3)C2=O	108%	99.9%	91.6%	111%	111%	97.6%	110%	112%	110%	99%	111%	111%	85.6%	100%	113%	109%	104%	104%	101%
Cc1ccc(-c2ccc(/C=C(\C#N)c3nc(-c4ccco4)cs3)o2)cc1	69.2%	102%	84.9%	99.6%	98.7%	100%	87.8%	87.5%	112%	104%	52.1%	97.1%	79%	69.9%	98.6%	94.5%	106%	79.1%	94.6%
O=C(/C=C/c1cccc(O)c1)c1ccccc1O	92.9%	87.7%	72%	90.1%	77%	83.8%	92.3%	87.4%	98.2%	84.1%	86.9%	83.7%	73.9%	121%	86.9%	50.4%	106%	47.1%	66.9%
Brc1ccc2[nH]cc(-c3nc(-c4c[nH]c5ncccc45)cs3)c2c1	-32.3% (active)	9.69% (active)	37.3%	68.8%	27.7%	38.1%	54.7%	41.9%	71.6%	36.3%	43.9%	49.8%	19.2%	30.1%	15.9%	7.49% (active)	43.6%	29.7%	18.4%
